Most compounds without a hit are left out; they make up all but 7.9% or so of the library.
HCV inhibitor = qHTS Assay for Inhibitors of Hepatitis C Virus (HCV); Huh7.5.1 HCVcc-Cre infection, luciferase reporter, 44 h; Potency, µM (titrated, usually from 41.8 µM), for the others: at the top dose activity change, negative = inhibition, hits mostly inhibitors; 3.4% of 340,000 active; AID 651820, 2012; active = well fitted inhibition curve with a large enough effect; inconclusive = small, poorly fitted or top-dose-only effect, or another doubt; inactive = no such curve, though single readings can be large or run the other way; note: potency is the fitted concentration of half-maximal effect
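Cells (1,000/well) were plated 4 h before compound, then infected with HCVcc-Cre virus (~0.5 moi). After 44 h further culture, infection was read as luciferase luminescence following a 15 min substrate incubation at room temperature.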
FMDV antiviral = High Throughput Screening for Foot and Mouth Disease Virus Antivirals | FMDV antiviral cell-based qHTS | Potency, µM (doses to about 57.9 µM), for inactives: top-dose activity change, negative = inhibition, usual class: inhibitors | AID 1159524, 2015 | 1.2% of 410,000 active; calls by dose curve; tested in HEK293T cells; note: read-out not given here; potency is the fitted concentration of half-maximal effect; nearly all actives have a fitted effect of over 45% in size
MARV entry inh = qHTS for inhibitors of binding or entry into cells for Marburg Virus | Marburg virus pseudotyped entry inhibition, cell reporter | Potency, µM (titrated, usually from 37.8 µM), inactives show top-dose activity change, negative = inhibition, actives largely listed as inhibitors | 1.8% of 300,000 active | AID 540276, 2011; calls by dose curve; tested in HEK293 cells; note: potency is the fitted concentration of half-maximal effect
HCMV inh = qHTS Assay for inhibitors of the human cytomegalovirus (HCMV). HFF cells, HCMV-luciferase reporter, 72 h; active compounds read low. 4.5% of 410,000 active. AID 1259415, 2018. activity change, negative = inhibition, % at 57.5 µM; in the data active = activity change below about -60%; inconclusive = no clear call, values can overlap the other calls; inactive = above about -39%
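Two-dose cell screen: HFF monolayers treated with compounds and infected with luciferase-expressing HCMV at 1 PFU/cell, 72 h at 37C, then lysed for luciferase measurement.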
Lassa entry inh = qHTS for Inhibitors of binding or entry into cells for Lassa Virus; Potency, µM (doses to about 37.9 µM), for the others: at the highest dose activity change, negative = inhibition, actives largely listed as inhibitors; 1.2% of 300,000 active; Lassa virus pseudotype entry inhibition, cell reporter; calls by dose curve; tested in HEK293 cells; note: potency is the fitted concentration of half-maximal effect; nearly all actives have a fitted effect of over 50% in size
Active calls of the source: *; ? = inconclusive; . = not tested or not shown; [ ] = dose if it differs, or a comment. % is set by controls: 0 for no effect and ±100 for the full control effect.

SMILES	HCV inhibitor	FMDV antiviral	MARV entry inh	HCMV inh	Lassa entry inh
CCN(CC)CCCNc1ncnc2c1cnn2-c1ccc(C)c(C)c1	.	-2%	.	-30	?
Cc1cc(C(=O)c2ccc(C(C)(C)C)cc2)c(NC(=O)CCl)s1	?	35µM*	?	-65*	?
COc1ccccc1N1CCN(Cc2nc(-c3ccc(F)cc3)oc2C)CC1	22µM*	?	.	-12	.
COc1ccc(N2CCN(c3ccc(NC(=O)C4CCCCC4)cc3C#N)CC2)cc1	9%	-7%	0%	19	-4%
O=C(Nc1sc2c(c1C(=O)O)CCCCC2)c1ccco1	18%	-33%	?	61	?
COCCN=C1N[C@@H](c2ccc(Br)cc2)C(C(=O)OC)=C(C)N1Cc1ccccc1	3.5µM*	-26%	.	-25	.
O=c1nc(N/N=C/c2ccccn2)cn[nH]1	?	13%	?	80	3.5µM*
N=c1n(CCN2CCOCC2)c2ccccc2n1CC(O)COc1ccccc1 (stereo not drawn)	0%	-28%	?	28	-9%
Cc1ccccc1OCC(O)Cn1c(=N)n(CCN2CCOCC2)c2ccccc21 (stereo not drawn)	?	?	?	?	-28%
Cc1ccc(S(=O)(=O)N2CCN(Cc3noc(CCC(=O)N4CCCCC4)n3)CC2)c(C)c1	.	-21%	.	-16	-2%[46.1 µM]
COc1ccccc1NS(=O)(=O)c1cc(NC(=O)C2CCC2)ccc1N1CCCCC1	-15%	44%	.	-30	.
COc1ccc(/C=C/C(=O)Nc2ccccc2F)cc1S(=O)(=O)N1CCOCC1	10µM*	25µM*	?	-19	?
COc1ccc(CN2CCc3nc(N4CCN(c5ccc(F)cc5)CC4)ncc3C2)c(OC)c1OC	.	20µM*	.	-36	?
CCOC(=O)N/N=C/c1ccccc1OCc1ccc(Cl)cc1	-28%	-11%	?	?	-9%
CN(C)S(=O)(=O)N1CCN(CC(O)COc2ccc3cc(Br)ccc3c2)CC1 (stereo not drawn)	32µM*	-29%	?	-13	0%
O=C1CCC2=C(CC(O)=C(O)C2)O1	.	.	5%	.	.
Cc1[nH]c2ccccc2c1C(=O)COc1ccccc1	11%	24%	28%	30	12%
CCNC(=S)Nc1cccc(S(=O)(=O)Nc2ccccc2OC)c1	1%	-6%	0%[46.1 µM]	-24	-38%[46.1 µM]
COc1ccc(/C=N/NC(=O)c2nc(Cl)c(Cl)c(N)c2Cl)cc1COc1ccccc1F	?	-29%	?	14	-22%
CCCCCn1c(CN2CCN(Cc3ccccc3)CC2)nc2c1c(=O)[nH]c(=O)n2C	-2%	0%	11%	-69*	4%
O=C(NNC1=Nc2ccccc2SC1)c1cccc([N+](=O)[O-])c1	-20%	-5%	?	-84*	?
Cc1ccc(C(=O)NCc2cccc(C(F)(F)F)c2)cc1S(=O)(=O)N1CCCCC1	?	?	-6%[46.1 µM]	-66*	-9%
CCCCC1(CCCC)C(=O)NC(=Nc2cccc(C)c2)NC1=O	?	-23%	14%	-61*	-2%
c1sc2[n+](c1C13CC4CC(CC(C4)C1)C3)CCS2	1%	?	?	-64*	4%
COc1ccc2nc(N(Cc3cccnc3)C(=O)c3ccco3)sc2c1	.	35%	.	54	2%[46.1 µM]
SMILES	HCV inhibitor	FMDV antiviral	MARV entry inh	HCMV inh	Lassa entry inh
Cc1ccc(S(=O)(=O)CCSc2nc(C)cc(C(F)(F)F)c2C#N)cc1	?	?	-47%	-71*	?
FC(F)(F)c1nc(-c2cccnc2)ncc1-c1nnnn1-c1ccccc1	?	0%	1%	-26	-1%
Cc1cccc(CS(=O)(=O)c2ncc(Cl)c(C(=O)NCc3ccc4c(c3)OCO4)n2)c1	1%	32µM*	.	-78*	.
Cc1ccc(NC(=O)C(=O)c2c(-c3ccccc3)cc3ccccn23)cc1S(=O)(=O)N1CCOCC1	?	-16%	?	-76*	-1%
COCCN1C=C(C(=O)OC)C(c2cc(Br)c(OC)c(OC)c2)C(C(=O)OC)=C1	-25%	-25%	-23%	42	11µM*
COc1ccc(-c2cc(C3CCN(c4cc(Cl)nc(N)n4)CC3)[nH]n2)cc1	?	22µM*	9.2µM*	-60*	?
Cc1ccc(C)c(N(CC(=O)Nc2cc(Cl)ccc2Oc2ccccc2)S(C)(=O)=O)c1	1%	-24%	13µM*	4	?
CCCS(=O)(=O)NCCc1sc2nc(-c3ccc(F)cc3)nn2c1C	.	-17%	.	-71*	-13%[46.1 µM]
Cc1nc(N)nc(N)c1/C=C/C(C)(C)c1ccc(Cl)cc1	?	?	?	-109*	?
COC(=O)c1sccc1S(=O)(=O)N(CC(=O)NCc1ccccc1)c1ccccc1	.	14%	.	11	-21%[46.1 µM]
COCCCNC(=O)c1oc2ccc(S(=O)(=O)N3CCOCC3)cc2c1C	9%	0%	-26%[46.1 µM]	-16	-4%
CCCCN(CCCC)C(=O)c1cc2ccccc2c(=O)o1	-14%	12%	1%	-68*	11%
S=C(Nc1ccccc1)N1CCN(C/C=C/c2ccccc2)CC1	?	-21%	?	-19	?
O=C(NCCc1ccccc1)c1nc2nc(-c3cccs3)cc(C(F)(F)F)n2n1	10µM*	18%	?	65	-4%
O=C(COc1ccc(F)cc1)Nc1nnc(S(=O)(=O)N2CCc3ccccc32)s1	.	-17%	.	1	17%[46.1 µM]
COC(=O)c1ccccc1CON1C(=O)C(C)(C)N(OCc2ccccc2C(=O)OC)C(=O)C1(C)C	14µM*	-25%	-22%	9	-19%
COc1ccc(OC)c(/C(C)=N/Nc2ccc(C(=O)O)cc2)c1	24%	-19%	20%[46.1 µM]	-96*	30%[46.1 µM]
Nc1c(C(=O)Nc2ccccc2Cl)c2ccccn2c1C(=O)c1ccccc1	.	-10%	-1%[46.1 µM]	15	30%[46.1 µM]
CN(C[C@H](O)COc1ccc(OC[C@H](O)CN(C)C2CCCCC2)cc1)C1CCCCC1	.	.	10µM*	.	.
CCCOc1ccc(-c2nnc(-c3ccncc3)o2)cc1	11µM*	5%	5%	23	-1%
CCC(C)NC(=O)CSc1nc2c(sc(=S)n2Cc2ccco2)c(=O)n1-c1ccccc1 (stereo not drawn)	?	?	-15%	?	?
COc1ccccc1CCC(=O)OCC(=O)c1c(N)n(CC(C)C)c(=O)n(C)c1=O	-14%	?	-10%	-3	-27%
C[C@@H](NCCc1ccc(O)cc1)[C@@H](O)c1ccc(O)cc1	6%	-27%	43%	103	?
O=C1CC(NS(=O)(=O)c2ccc([N+](=O)[O-])cc2)CN1c1ccc2c(c1)OCCO2 (stereo not drawn)	0%[8.37 µM]	-19%	8%	-29	?
CCn1cc([N+](=O)[O-])c(C(=O)N2N=C(c3ccc(OC)cc3OC)CC2c2ccccc2O)n1 (stereo not drawn)	-7%	-7%	-12%	24	?
Cc1ccc(C(=O)Nc2ccc3oc(-c4ccccc4C)nc3c2)cc1	.	0%	?	-32	7%[46.1 µM]
Cc1nc2ccccn2c1C(=O)NNS(=O)(=O)c1ccc(C(C)(C)C)cc1	?	?	?	-63*	?

Screening results (PubChem)
